Experimental data as given in PubChem BioAssay AID1159580 (chemical genetic matrix, 2015).
Where “and” joins values, the source holds several entries; their conditions need not be identical. Identical values can stand only once. Out of some 5,500 compounds screened, about 2,000 (36%) were called active. Another 18% or so got no clear call; they are omitted. Cut-off read from the data, not from the text of the source: active = normalized growth mostly below about 0.91 (no sharp cut-off); inconclusive = no clear call, values can overlap the other calls; inactive = mostly above about 0.92. The list shows a part of the results.

Test: chemical genetic growth profiling, strain panel (AID 1159580);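 note: tested at 20 µM; growth read once vehicle control cultures reached saturation at 30 °C; 1 = growth at the plate median or of vehicle wells; lower values mean less growth of the strain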
Details: growth OD

Measured: normalized growth

O=c1[nH]c2cc(Cl)c(Cl)cc2[nH]c1=O
inactive: S. cerevisiae deletion strains, locus YJR075W, strain HOC1, active compounds read low 1 and 1.01 | S. cerevisiae deletion strains, locus YKL009W, strain mrt4, active compounds read low 1.02 | S. cerevisiae deletion strains, locus YKL068W, active compounds read low 1.02 | S. cerevisiae deletion strains, locus YKL085W, strain MDH1 (second series), active compounds read low 1.01 | S. cerevisiae deletion strains, locus YKL085W, strain MDH1, active compounds read low 1.01 | S. cerevisiae deletion strains, locus YKL160W, strain elf1, active compounds read low 0.988 | S. cerevisiae deletion strains, locus YKL190W, strain CNB1, active compounds read low 1.01 | S. cerevisiae deletion strains, locus YKR001C, strain vps1, active compounds read low 1.05 | S. cerevisiae deletion strains, locus YKR026C, strain gcn3, active compounds read low 0.989 | S. cerevisiae deletion strains, locus YKR091W, strain srl3, active compounds read low 0.987 | S. cerevisiae deletion strains, locus YLL001W, strain dnm1, active compounds read low 0.992 | S. cerevisiae deletion strains, locus YLL026W, active compounds read low 0.988 | S. cerevisiae deletion strains, locus YLL041C, strain sdh2, active compounds read low 0.995 | S. cerevisiae deletion strains, locus YLR027C, strain aat2, active compounds read low 0.957 | S. cerevisiae deletion strains, locus YLR039C, strain RIC1, active compounds read low 1.04 | S. cerevisiae deletion strains, locus YLR058C, strain SHM2, active compounds read low 1.01 | S. cerevisiae deletion strains, locus YLR102C, strain apc9, active compounds read low 1.02 | S. cerevisiae deletion strains, locus YLR221C, strain rsa3, active compounds read low 0.955 | S. cerevisiae deletion strains, locus YLR258W, strain gsy2, active compounds read low 0.99 | S. cerevisiae deletion strains, locus YLR262C, strain YPT6 (second series), active compounds read low 0.989 | S. cerevisiae deletion strains, locus YLR262C, strain YPT6, active compounds read low 1.04 | S. cerevisiae deletion strains, locus YLR268W, strain sec22, active compounds read low 1.03 | S. cerevisiae deletion strains, locus YLR320W, strain mms22, active compounds read low 0.963 | S. cerevisiae deletion strains, locus YLR342W, strain FKS1 (second series), active compounds read low 0.99 | S. cerevisiae deletion strains, locus YLR342W, strain FKS1, active compounds read low 0.988 | S. cerevisiae deletion strains, locus YLR357W, strain rsc2, active compounds read low 0.984 | S. cerevisiae deletion strains, locus YLR370C, strain arc18, active compounds read low 0.995 | S. cerevisiae deletion strains, locus YLR371W, strain rom2, active compounds read low 1.03 | S. cerevisiae deletion strains, locus YLR384C, strain iki3, active compounds read low 1.01 | S. cerevisiae deletion strains, locus YLR418C, strain cdc73, active compounds read low 1.07 | S. cerevisiae deletion strains, locus YML016C, strain PPZ1, active compounds read low 1.01 | S. cerevisiae deletion strains, locus YML032C, strain rad52, active compounds read low 1.04 | S. cerevisiae deletion strains, locus YML120C, strain ndi1, active compounds read low 1.02 | S. cerevisiae deletion strains, locus YML124C, strain tub3, active compounds read low 1.02 | S. cerevisiae deletion strains, locus YMR058W, strain fet3, active compounds read low 0.994 | S. cerevisiae deletion strains, locus YMR078C, strain ctf18, active compounds read low 1.03 | S. cerevisiae deletion strains, locus YMR125W, strain sto1, active compounds read low 0.994 | S. cerevisiae deletion strains, locus YMR129W, active compounds read low 1.01 | S. cerevisiae deletion strains, locus YMR205C, strain PFK2, active compounds read low 0.974 | S. cerevisiae deletion strains, locus YMR223W, strain ubp8, active compounds read low 1.03 | S. cerevisiae deletion strains, locus YMR231W, strain pep5, active compounds read low 0.996 | S. cerevisiae deletion strains, locus YMR263W, strain SAP30, active compounds read low 1 | S. cerevisiae deletion strains, locus YMR307W, strain GAS1, active compounds read low 1.03 and 1.01 | S. cerevisiae deletion strains, locus YNL067W, strain RPL9B, active compounds read low 1.01 | S. cerevisiae deletion strains, locus YNL071W, strain lat1, active compounds read low 0.999 | S. cerevisiae deletion strains, locus YNL128W, strain TEP1, active compounds read low 1.02 | S. cerevisiae deletion strains, locus YNL153C, strain GIM3, active compounds read low 1.01 | S. cerevisiae deletion strains, locus YNL175C, strain NOP13, active compounds read low 0.996 | S. cerevisiae deletion strains, locus YNL197C, strain WHI3, active compounds read low 0.975 | S. cerevisiae deletion strains, locus YNL209W, strain ssb2, active compounds read low 1 | S. cerevisiae deletion strains, locus YNL224C, strain SQS1, active compounds read low 1 | S. cerevisiae deletion strains, locus YNL233W, strain BNI4, active compounds read low 1 | S. cerevisiae deletion strains, locus YNL248C, strain rpa49, active compounds read low 1.01 | S. cerevisiae deletion strains, locus YNL250W, strain rad50, active compounds read low 1.03 | S. cerevisiae deletion strains, locus YNL271C, strain bni1, active compounds read low 1.04 | S. cerevisiae deletion strains, locus YNL298W, strain CLA4, active compounds read low 1.03 | S. cerevisiae deletion strains, locus YNL307C, strain MCK1, active compounds read low 1.04 | S. cerevisiae deletion strains, locus YNL322C, strain KRE1 (second series), active compounds read low 0.985 | S. cerevisiae deletion strains, locus YNL322C, strain KRE1, active compounds read low 1 | S. cerevisiae deletion strains, locus YNR049C, strain mso1, active compounds read low 0.992 | S. cerevisiae deletion strains, locus YNR052C, strain pop2, active compounds read low 1.03 | S. cerevisiae deletion strains, locus YOL006C, strain TOP1, active compounds read low 1.05 | S. cerevisiae deletion strains, locus YOL012C, strain htz1 1.66 | S. cerevisiae deletion strains, locus YOL147C, strain pex11, active compounds read low 1.03 | S. cerevisiae deletion strains, locus YOR001W, strain rrp6, active compounds read low 0.959 | S. cerevisiae deletion strains, locus YOR061W, strain CKA2, active compounds read low 1.02 | S. cerevisiae deletion strains, locus YOR069W, strain VPS5, active compounds read low 1.01 | S. cerevisiae deletion strains, locus YOR070C, strain gyp1, active compounds read low 0.97 | S. cerevisiae deletion strains, locus YOR080W, strain dia2, active compounds read low 0.983 | S. cerevisiae deletion strains, locus YOR083W, strain WHI5 (second series), active compounds read low 0.984 | S. cerevisiae deletion strains, locus YOR083W, strain WHI5, active compounds read low 0.982 | S. cerevisiae deletion strains, locus YOR106W, strain vam3, active compounds read low 1.01 | S. cerevisiae deletion strains, locus YOR136W, strain idh2, active compounds read low 1.04 | S. cerevisiae deletion strains, locus YOR144C, strain elg1, active compounds read low 1.02 | S. cerevisiae deletion strains, locus YOR184W, strain ser1, active compounds read low 1.03 | S. cerevisiae deletion strains, locus YOR265W, strain rbl2, active compounds read low 0.987 | S. cerevisiae deletion strains, locus YOR270C, strain vph1, active compounds read low 0.96 | S. cerevisiae deletion strains, locus YOR290C, strain snf2, active compounds read low 0.971 | S. cerevisiae deletion strains, locus YOR316C, strain cot1, active compounds read low 1.02 | S. cerevisiae deletion strains, locus YPL051W, strain arl3, active compounds read low 0.961 | S. cerevisiae deletion strains, locus YPL055C, strain LGE1, active compounds read low 1.02 | S. cerevisiae deletion strains, locus YPL078C, strain atp4, active compounds read low 0.997 | S. cerevisiae deletion strains, locus YPL106C, strain sse1, active compounds read low 0.97 | S. cerevisiae deletion strains, locus YPL240C, strain hsp82, active compounds read low 0.988 | S. cerevisiae deletion strains, locus YPL241C, strain CIN2, active compounds read low 1.01 | S. cerevisiae deletion strains, locus YPR119W, strain clb2, active compounds read low 1.03 | S. cerevisiae deletion strains, locus YPR141C, strain kar3, active compounds read low 1.03 | S. cerevisiae deletion strains, locus YPR163C, strain tif3, active compounds read low 1.04 | S. cerevisiae deletion strains, locus YPR167C, strain met16, active compounds read low 1.02 | S. cerevisiae deletion strains, strain wtn01, active compounds read low 1.02 | S. cerevisiae strains, strain wild type, active compounds read low 1.01
active: S. cerevisiae deletion strains, locus YLR330W, strain CHS5, active compounds read low 0.894
